This note sets out measurements from PubChem BioAssay (NCATS).

Assay [1] concerns the target Catechol O-methyltransferase (Homo sapiens) (UniProt P21964). The assay can be described thus: Confirmatory Screen for Target Class Profiling of Small Molecule Inhibitors of Methyltransferases (AID 1745852). Also: potency is read from the fitted curve at half-maximal effect. As to activity change, negative = inhibition: % is scaled to controls: 0 for no effect and ±100 for the full control effect. The settings on record: MTase-Glo luminescence, SAH detection, recombinant enzyme; measured here: COMT max response; stronger effect = lower value.
In assay [2] the target is Guanidinoacetate N-methyltransferase (Homo sapiens) (UniProt Q14353). Described as above. Conditions: MTase-Glo luminescence, SAH detection, recombinant enzyme; activity change, negative = inhibition: at 57.3 µM (top of the series) unless noted; series mostly up to 57.3 µM.
The target in assay [3] is Nicotinamide N-methyltransferase (Homo sapiens) (UniProt P40261). The assay is described as above. The settings on record: MTase-Glo luminescence, SAH detection, recombinant enzyme; measured here: NNMT max response; stronger effect = lower value.
The target of assay [4] is Phenylethanolamine N-methyltransferase (Homo sapiens) (UniProt P11086). The description is as above. Conditions: MTase-Glo luminescence, SAH detection, recombinant enzyme; measured here: PNMT max response; stronger effect = lower value.
Assay [5] deals with Rap guanine nucleotide exchange factor 3 (Homo sapiens) (UniProt O95398). The assay can be described thus: Counterscreen qHTS for antagonist of cAMP-regulated guanine nucleotide exchange factor 3 (EPAC1) (AID 1645888; active = well fitted inhibition curve with a large enough effect;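 also: fluorescence loss as bound BODIPY-GDP is released from Rap1B; % of control where 0% means no effect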). Conditions: Rap1B-BODIPY-GDP nucleotide exchange, fluorescence; series mostly up to 154 µM. The procedure, abridged: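 Rap1B-BODIPY-GDP 250 nM + GDP 50 uM; cpds 7-pt, final 9.74 nM–152 uM (activator mode) or from 7.32 nM upwards (inhibitor mode); RT; FI 480/540 nm at 5 and 30 min, then ± cAMP, reread.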
In general terms: A counterscreen serves to expose hits that act by an unwanted route or on another target.

Records with an inconclusive call do not appear. The source made the active and inactive calls. Unless noted, calls follow the shape of the full dose curve.

Sequence of Phenylethanolamine N-methyltransferase (Homo sapiens) (P11086 whole entry, looked up): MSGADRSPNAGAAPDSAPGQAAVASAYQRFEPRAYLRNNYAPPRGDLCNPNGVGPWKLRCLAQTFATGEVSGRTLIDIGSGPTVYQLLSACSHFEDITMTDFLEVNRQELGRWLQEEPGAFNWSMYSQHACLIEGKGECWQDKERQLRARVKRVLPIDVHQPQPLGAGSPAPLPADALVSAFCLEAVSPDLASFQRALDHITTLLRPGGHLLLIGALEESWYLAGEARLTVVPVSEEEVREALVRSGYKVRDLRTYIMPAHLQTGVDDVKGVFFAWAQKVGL
Sequence of Catechol O-methyltransferase (Homo sapiens) (P21964 whole entry, looked up): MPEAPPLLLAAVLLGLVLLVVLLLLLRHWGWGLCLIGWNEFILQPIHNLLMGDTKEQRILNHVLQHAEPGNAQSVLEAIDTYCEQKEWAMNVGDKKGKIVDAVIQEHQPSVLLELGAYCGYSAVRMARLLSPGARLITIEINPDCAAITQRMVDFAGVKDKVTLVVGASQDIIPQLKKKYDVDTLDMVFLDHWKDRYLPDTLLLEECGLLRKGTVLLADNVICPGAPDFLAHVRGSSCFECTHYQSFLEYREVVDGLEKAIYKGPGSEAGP
Sequence of Nicotinamide N-methyltransferase (Homo sapiens) (P40261 whole entry, looked up): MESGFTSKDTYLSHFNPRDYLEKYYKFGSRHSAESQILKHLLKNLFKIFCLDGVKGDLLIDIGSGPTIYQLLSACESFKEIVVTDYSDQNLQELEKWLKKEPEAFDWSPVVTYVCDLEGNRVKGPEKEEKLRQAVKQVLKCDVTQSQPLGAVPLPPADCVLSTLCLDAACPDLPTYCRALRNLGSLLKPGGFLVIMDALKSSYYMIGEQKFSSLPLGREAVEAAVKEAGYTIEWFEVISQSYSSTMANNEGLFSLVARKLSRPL
Sequence of Rap guanine nucleotide exchange factor 3 (Homo sapiens) (O95398 whole entry, looked up): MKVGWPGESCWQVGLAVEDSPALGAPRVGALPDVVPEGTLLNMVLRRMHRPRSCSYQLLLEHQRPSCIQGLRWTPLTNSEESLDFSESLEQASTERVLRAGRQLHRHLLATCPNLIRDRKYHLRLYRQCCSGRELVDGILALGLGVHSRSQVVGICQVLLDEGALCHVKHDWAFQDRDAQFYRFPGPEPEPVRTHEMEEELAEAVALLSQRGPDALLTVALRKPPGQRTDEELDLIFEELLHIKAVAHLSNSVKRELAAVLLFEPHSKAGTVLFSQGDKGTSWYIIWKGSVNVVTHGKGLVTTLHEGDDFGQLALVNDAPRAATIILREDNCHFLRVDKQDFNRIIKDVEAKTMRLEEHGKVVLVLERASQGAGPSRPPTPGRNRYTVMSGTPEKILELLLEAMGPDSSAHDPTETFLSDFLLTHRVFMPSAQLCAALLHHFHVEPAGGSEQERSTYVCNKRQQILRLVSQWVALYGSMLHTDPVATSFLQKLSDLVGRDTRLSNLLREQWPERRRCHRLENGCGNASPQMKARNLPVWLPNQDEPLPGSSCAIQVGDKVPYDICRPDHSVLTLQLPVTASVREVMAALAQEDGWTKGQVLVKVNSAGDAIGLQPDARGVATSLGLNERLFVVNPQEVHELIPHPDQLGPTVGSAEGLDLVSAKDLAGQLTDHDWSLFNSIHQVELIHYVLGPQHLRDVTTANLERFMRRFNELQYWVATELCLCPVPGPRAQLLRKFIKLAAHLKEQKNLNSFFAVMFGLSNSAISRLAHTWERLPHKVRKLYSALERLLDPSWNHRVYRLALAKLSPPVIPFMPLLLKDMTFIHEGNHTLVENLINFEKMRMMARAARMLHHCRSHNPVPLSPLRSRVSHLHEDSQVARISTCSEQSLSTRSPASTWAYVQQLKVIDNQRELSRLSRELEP

Take `CCCc1cc2c(N3CCN(C4=NCC(C)(C)S4)CC3)ncnc2s1`: the activity was -3.43% in assay [1], -77.1% in assay [3] and -5.27% in assay [4]. Further, the activity change, negative = inhibition in assay [2] turned out to be 1.29%.

`N#Cc1ccc(Nc2nc(-c3ccc(O)cc3O)cs2)cc1C(F)(F)F`: in assay [5], the outcome is “inactive”.

`Cc1ccc(CNc2ncnc3ccc(-c4ccc(CO)o4)cc23)o1`: the activity in assay [1] is -5.85%; in assay [3], -7.73%; in assay [4] it was -9.87%. For the same compound, the activity change, negative = inhibition in assay [2] is -1.25%.

Consider `Cc1sc2c(c1C)C(c1ccc(Cl)cc1)=N[C@H](CC(=O)NCCCCNC(=O)COc1cccc3c1C(=O)N([C@H]1CCC(=O)NC1=O)C3=O)c1nnc(C)n1-2`, for which the activity in assay [1] was -0.126%; in assay [3] it was -57.3%; in assay [4] it was 3.3%. For the same compound, the activity change, negative = inhibition in assay [2] stood at 0%.

On to `COc1ccc2nc3n[nH]c(C)c3c(NCCOCCO)c2c1`, for which the activity in assay [1] was -59.3%; in assay [3] it was -38.5%; in assay [4], -54.6%. In addition, in assay [2], the Potency was 27.1 µM (active).

On to `O=C(Nc1ccc(C(F)(F)F)cn1)N1CCN(c2ncccc2C(F)(F)F)CC1`, for which the activity in assay [1] is -1.28%; in assay [3] it was -0.919%; in assay [4], -60.8%. Moreover, in assay [2], the activity change, negative = inhibition was 0%.

Take `CCCSc1nc(N[C@@H]2C[C@H]2c2ccc(F)c(F)c2)c2nnn([C@@H]3C[C@H](OCCO)[C@@H](O)[C@H]3O)c2n1`: the activity is -40.7% in assay [1], -50.5% in assay [3] and -36.5% in assay [4]. In addition, the Potency in assay [2] is 48.2 µM (active).

Take `CNCCC(c1cccs1)c1ccc(O)c2ccccc12` (configuration not stated): the activity in assay [1] is -4.76%; in assay [3], -7.38%; in assay [4], -1.78%. For the same compound, in assay [2], the activity change, negative = inhibition turned out to be 2.71%.

On to `CCOC(=O)N1CCC(CN(Cc2ccc(Cl)cc2)Cc2ccc([N+](=O)[O-])s2)C1` (configuration not stated), for which the activity in assay [1] is -21.2%; in assay [3] it was -5.08%; in assay [4] it was -5.01%. Moreover, in assay [2], the activity change, negative = inhibition is 1.91%.

As for `COc1ccccc1N1CCN(c2ncnc3n[nH]c(Br)c23)CC1`, the values for the activity in assay [1], in assay [3] and in assay [4] were -8.96%, -42.7% and -19.8%, respectively. For the same compound, the activity change, negative = inhibition in assay [2] is -0.635%.

As to `COC(=O)CC1OC(C)C2=C(O)c3c(O)cccc3C(=O)C23OC13` (configuration not stated), the activity in assay [1] was -4.94%; in assay [3] it was -0.835%; in assay [4], -0.505%. Also, the activity change, negative = inhibition in assay [2] was -3.96%.

Take `CC[N+]1(C/C2=C/CCCCCC2)CCC(NC(=O)C2c3cc(Cl)ccc3Oc3ccc(Cl)cc32)CC1` (configuration not stated): the activity in assay [1] is -37.4%; in assay [3], -28%; in assay [4] it was -2.38%. In addition, in assay [2], the activity change, negative = inhibition came out at 0%.

`CC#C[C@@H](CC(=O)O)c1ccc(OCc2cccc(-c3ccc(C(F)(F)F)cc3)c2)cc1`: the activity was -11.2% in assay [1], -23.8% in assay [3] and 3.83% in assay [4]. Moreover, the Potency entry in assay [2] is “inactive”.

Turning to `N#Cc1ccc(N2N=C3c4ccc(C(=O)O)cc4CC[C@@H]3[C@@H]2C2CCCC2)cc1Cl`, the results for the activity in assay [1], in assay [3] and in assay [4] were 7.42%, -82.8% and 0.228%, respectively. Also, the activity change, negative = inhibition in assay [2] is -0.344%.

Consider `C=C1C(=O)O[C@@H]2/C=C(\CO)CC/C=C(/C=O)C[C@@H](O)[C@@H]12`, for which the activity in assay [1] was -63.7%; in assay [3] it was -2.02%; in assay [4], -2.71%. The activity change, negative = inhibition in assay [2] was -8.49%.

Regarding `CN(C)CC1CCn2c(c(C3=C(c4cn(C)c5ccccc45)C(=O)NC3=O)c3ccccc32)C1` (configuration not stated), the activity in assay [1] was -13.6%; in assay [3], -44.5%; in assay [4], -10.7%. In addition, in assay [2], the activity change, negative = inhibition is -2.82%.

Consider `Cc1[nH]c2ccccc2c1CCNCc1ccc(/C=C/C(=O)NO)cc1`, for which the activity in assay [1] was 16.3%; in assay [3] it was -6%; in assay [4], -2.09%. Besides, the activity change, negative = inhibition in assay [2] was -2.13%.

For the compound `COc1ccc(CCN(C)CCCOc2nsc(-c3ccccc3)n2)cc1OC`, the activity in assay [1] was -5.88%; in assay [3] it was -34.1%; in assay [4], -10.5%. Besides, the activity change, negative = inhibition in assay [2] was -0.0909%.

For the compound `Nc1ncnc2c1c(-c1ccc(Oc3ccccc3)cc1)nn2[C@@H]1CCCNC1`, the activity in assay [1] was -13.8%; in assay [3], -54%; in assay [4], -19%. For the same compound, the activity change, negative = inhibition in assay [2] was -5.27%.

For the compound `Cc1ccc(C)c(-c2cc(C(F)(F)F)nn2-c2ccc(S(N)(=O)=O)cc2)c1`, the activity is -7.64% in assay [1], -48.6% in assay [3] and -4.27% in assay [4]. Also, in assay [2], the activity change, negative = inhibition was -5.49%.

Regarding `C=C1C(=O)OC2C(OC(=O)C=C(C)C)C(C)=C3C(=O)C=C(C)C3C(O)C12` (configuration not stated), the activity in assay [1] is -65.9%; in assay [3] it was 2.7%; in assay [4], 4.72%. In addition, the activity change, negative = inhibition in assay [2] was -0.769%.

Take `NC(N)=NC(=O)c1cnn(-c2cccc3ncccc23)c1C1CC1`: the activity in assay [1] is -9.86%; in assay [3], -53.6%; in assay [4], -5.56%. Besides, the activity change, negative = inhibition in assay [2] is -8.74%.

Turning to `CS(=O)(=O)Nc1ccc2oc3c(OC(F)F)ccc(C(=O)Nc4c(Cl)cncc4Cl)c3c2c1`, the activity in assay [1] is -3.19%; in assay [3] it was -19.3%; in assay [4], -4.54%. Moreover, the activity change, negative = inhibition in assay [2] was -1.02%.

On to `CC[C@H]1CN(c2nc(N)c(C(N)=O)nc2Cl)CCN1C1CCN(Cc2ccc(Cl)cc2)CC1`, for which the results for the activity in assay [1], in assay [3] and in assay [4] were -6.83%, -61.1% and -5.17%, respectively. Also, the activity change, negative = inhibition in assay [2] was -2.17% [at 29.8 µM].

In the case of `CC1=C(C(=O)OC2CCCCC2)C(c2ccc([N+](=O)[O-])cc2)C2=C(CC(C)(C)CC2=O)N1` (configuration not stated), the activity in assay [1] is -30.3%; in assay [3], -8.48%; in assay [4], -64.1%. For the same compound, in assay [2], the Potency was 19.2 µM (active).

`C=CC(=O)Nc1ccc(CN2C(=O)N(c3cc(OC)cc(OC)c3)Cc3cnc(Nc4ccc(N5CCN(C)CC5)cc4)nc32)cc1`: the results for the activity in assay [1], in assay [3] and in assay [4] were -18.9%, -1.46% and -2.5%, respectively. Also, the activity change, negative = inhibition in assay [2] is -0.849%.

In the case of `CC(C)(C[C@@](O)(Cc1cc2ccncc2[nH]1)C(F)(F)F)c1cc(F)ccc1O`, the activity is 1.72% in assay [1], -1.53% in assay [3] and -1.87% in assay [4]. Further, the activity change, negative = inhibition in assay [2] stood at 0%.

Take `CC(C)C[C@H](CO)Nc1nc(S[C@@H](C)c2ccccc2)nc2nc(N)sc12`: the values for the activity in assay [1], in assay [3] and in assay [4] were -3.51%, -40.8% and -2.5%, respectively. In assay [2], the activity change, negative = inhibition came out at 1.87%.

For `CN1CCN(Cc2ccc(NC(=O)Cc3ccc(Oc4cc(NC(=O)C5CC5)ncn4)cc3)cc2C(F)(F)F)CC1`, the results for the activity in assay [1], in assay [3] and in assay [4] were -8.91%, -29.5% and -13.7%, respectively. Further, the activity change, negative = inhibition in assay [2] came out at 0.726%.

Regarding `CCC(CC)C(c1ccc(Nc2nc3ccccc3s2)cc1)n1cncn1` (configuration not stated), the activity in assay [1] was -3.56%; in assay [3], -14.5%; in assay [4], -5.31%. In addition, in assay [2], the activity change, negative = inhibition was -4.47%.
